Assay outcomes as filed in PubChem.
In the library only some 4.8% were active in any assay of this set; here they are far more common.
TIM10 inh: TIM10 yeast growth inhibition; hit rate 1.4% among 330,000; S. cerevisiae TIM10 strain growth, BacTiter-Glo luminescence, 24 h; AID 463195; inhibition, % at 10 µM;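 active = inhibition of 40% or more at the single tested concentration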;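 also: wild-type TIM10 isogenic control strain grown at permissive 25 °C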
NALP1 yeast inh: NALP1 inhibition; inhibition, % at 10 µM; S. cerevisiae NALP1/ASC/caspase-1 growth, X-gal OD620, 72 h; hit rate 0.61% among 280,000; AID 2071; in the data active = inhibition mostly above about 24%, no sharp cut-off; inactive = mostly below about 32%
tim23-1 inh: growth inhibitors of tim23-1 mutant yeast; S. cerevisiae tim23-1 growth, BacTiter-Glo luminescence, 24 h; inhibition, % at 20 µM; hit rate 1.3% among 330,000; AID 463212;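 active = growth inhibition of the mutant yeast at or above 50%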;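 also: temperature-sensitive mutant grown at 25 °C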
SKKanGAS inh: SKKanGAS growth inhibition. S. pyogenes SKKanGAS, kanamycin growth, BacTiter-Glo, 6 h. AID 1662. hit rate 1.3% among 300,000. inhibition, % at 7.5 µM;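 active = mean replicate score, as percent of positive control median, at least 50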;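 also: strain carries kanamycin resistance gene driven by streptokinase promoter and grows in 40 µg/ml kanamycin; loss of luminescence reflects streptokinase promoter inhibition or plain growth inhibition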
PfHsp90 set2: reduces growth (ATP signal) of yeast expressing P. falciparum Hsp90; hit rate 0.32% among 310,000; inhibition, % at 9.4 µM; AID 504621; S. cerevisiae expressing PfHsp90, BacTiter-Glo ATP, 48 h; yeast lacking PDR1 and PDR3 efflux regulators;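 active = every replicate shows inhibition above about 80%, whatever the replicate mean, limit read from the data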
tim10-1 inh: growth inhibitors of tim10-1 mutant yeast; S. cerevisiae tim10-1 ts strain growth, BacTiter-Glo, 24 h; inhibition, % at 20 µM; hit rate 2.2% among 330,000; AID 463190;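 active = inhibition of at least 40%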;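 also: mutant grown at 25 °C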
Of the large screens only hits and unclear results are named; the others gave an inactive call.

COc1ccc(CCN2CC(C(=O)NCCc3ccccn3)CCC2=O)cc1 (stereo not drawn)	SKKanGAS inh 49.8
Cc1cc2ccccn2c1C(=O)c1ccc(Cl)c([N+](=O)[O-])c1	none
CNC(=O)Nc1ccc2snnc2c1	NALP1 yeast inh 34
COc1ccccc1C(=O)Nc1cccc(C(=O)c2ccccc2)c1	none
Cc1c(C(=O)N(Cc2ccccc2)Cc2cccs2)cnn1-c1ccc(Cl)cc1	PfHsp90 set2 105
CCc1nnc(NC(=O)CSc2nnc(-c3ccccc3O)n2CC)s1	none
NC1=NC[C@H](Cc2ccc(O)cc2)N1CCc1cccc2ccccc12	none
Cc1ccccc1NC(=S)NC(=O)C1CCCCC1	none
COc1c(CC=C(C)C)cc(C2CC(=O)c3c(O)cc(O)cc3O2)cc1CC=C(C)C (stereo not drawn)	SKKanGAS inh 101
CCn1c(CCNS(=O)(=O)c2ccccc2Br)nnc1SC	none
CCOC(=O)c1ccc(NC(=O)c2nc[nH]c2C(=O)N[C@@H](Cc2ccccc2)C(=O)OC(C)(C)C)cc1	SKKanGAS inh 56 (no result: NALP1 yeast inh)
CN1CCN(C(=S)NC(=O)c2ccc(S(=O)(=O)N3CCOCC3)cc2)CC1	none
CC(C)Cn1c(=S)[nH]c2ccccc2c1=O	none
O=C(N/N=C/c1ccc(F)cc1)c1c(O)c2ccccc2[nH]c1=O	SKKanGAS inh 94.5
N=c1c2c(ncn1Cc1ccco1)Oc1cc(O)ccc1C2c1ccccc1 (stereo not drawn)	none
Cc1ccc(Cl)cc1NC(=S)N/N=C/c1cccc2ccccc12	SKKanGAS inh 80
O=S(=O)(c1ccc(-c2nc3ccccc3s2)cc1)N1CCCC1	none
Cc1cc(S(=O)(=O)NCCC2=CCCCC2)ccc1Br	SKKanGAS inh inconclusive (no result: NALP1 yeast inh)
O=Nc1c(O)[nH]c2ccc(Cl)cc12	none
O=c1cc(/N=C/c2coc3c(ccc4ccccc43)c2=O)[nH]c(=S)[nH]1	SKKanGAS inh 86.5
Cc1ccc2nc3c(c(Nc4ccccc4)c2c1)CCC3	NALP1 yeast inh 41
O=C(COC(=O)c1ccc([N+](=O)[O-])s1)Nc1ccc(Cl)cn1	none
CCCc1cc(=O)oc2c(C)c(OCC(=O)NCCCN3CCOCC3)ccc12	none
CCN1CCN(Cc2ccc(NC(=O)c3ccc(C)c(NC(=O)C(=O)c4c[nH]c5ccccc45)c3)cc2C(F)(F)F)CC1	SKKanGAS inh 83
Cc1cc(C)c(N(C(=O)c2csnn2)C(C(=O)NC2CCCC2)c2ccncc2)c(C)c1 (stereo not drawn)	none
Cc1ccc(/C=C2\SC(=S)N(CCCC(=O)NNC(=O)c3ccccc3O)C2=O)cc1	none (no result: NALP1 yeast inh)
Cc1ccc(C(=O)Nc2scc(-c3ccccc3)c2C(=O)O)o1	none (no result: PfHsp90 set2)
O=C(c1cc2cc(Cl)ccc2[nH]1)N1CCCCC1	none
COc1cc(OC)cc(OC(=O)c2cccc(S(=O)(=O)N3CCN(C)CC3)c2)c1	none (no result: NALP1 yeast inh, PfHsp90 set2)
Oc1cccc2ccc(/C=C/c3ccccc3Br)nc12	SKKanGAS inh 103, PfHsp90 set2 98
COc1ccc(S(=O)(=O)N2CCOCC2)cc1NC(=O)CN1C(=O)NC2(CCCCC2C)C1=O (stereo not drawn)	none (no result: NALP1 yeast inh, SKKanGAS inh)
CCOC(=O)c1ccc2nc(C(F)(F)F)[nH]c(=O)c2c1	none
OC1C2CN3CCN(C2)CC1(Cc1ccccc1)C3 (stereo not drawn)	none
O=C1c2cccc3cccc(c23)C(=O)N1CCCc1n[nH]c(=S)n1-c1ccccc1	none
COc1cc(C(=O)NC(=S)NNC(=O)[C@H]2C[C@@H]2c2ccccc2)cc(OC)c1OC	SKKanGAS inh 90
Cc1ccc(NC(=O)CN(C)Cc2nc3c(Br)cc(Br)cc3c(=O)[nH]2)cc1	SKKanGAS inh 60
CCN(CC)c1ccc(/C=N/NC(=O)CCC(=O)NCc2ccccc2)c(O)c1	SKKanGAS inh 55.8
Cc1ccc(N2C(=O)C3C4C=CC(CNC(=S)N5CCN(c6ccccc6)CC5)(O4)C3C2=O)cc1 (stereo not drawn)	PfHsp90 set2 104
COc1ccc(C2CC(c3ccccc3)=NN2C(=O)c2cccs2)cc1 (stereo not drawn)	SKKanGAS inh 59
O=C1Nc2ccc(Br)cc2/C1=C/C(=O)c1ccccc1	PfHsp90 set2 106.2 (no result: TIM10 inh, NALP1 yeast inh, tim23-1 inh, SKKanGAS inh, tim10-1 inh)
